Test results as given in PubChem BioAssay (NCATS).
Results filed as inconclusive are left out. Calls of active or inactive are those of the source. Unless noted, the call rests on the fitted dose curve; in most records, active means well fitted curve in the direction sought with a large enough effect; inconclusive means small, poorly fitted or top-dose-only effect, or another doubt; inactive means no such curve, though single readings can be large; an effect the other way counts as inactive or inconclusive.

What was measured:
[1] = qHTS assay for measurement of the activity of small molecule inhibitors on Zika virus induced Caspase-3 activity in human iPSC derived neural progenitor cells (hNPCs) (AID 1224857); further: nearly all actives have a fitted effect of over 65% in size
Procedure, shortened: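 Human iPSC-derived neural progenitor cells pretreated 1 hr with compounds, then infected with Zika virus (2 FFU/cell) for 6 hours at 37 C. Caspase-3/7 measured by Caspase-Glo luminescence; % inhibition calculated from induction scaled to uninfected (0%) and infected (100%) wells.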

[2] = qHTS assay for measurement of the activity of small molecule inhibitors on Zika virus induced Caspase-3 activity in human astrocytoma cells (AID 1224859)
Procedure, shortened: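 SNB-19 astrocytoma cells, 250/well, pretreated 1 h with compounds, then Zika virus at 2 FFU/cell for 6 h at 37 C; Caspase-Glo 3/7 luminescence after 30 min; percent inhibition normalised to uninfected and infected controls.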

[3] = P-glycoprotein substrates identified in KB-8-5-11 adenocarcinoma cell line, qHTS therapeutic library screen (AID 1346987); further: nearly all actives have a fitted effect of over 65% in size; further: potency means the concentration at half of the fitted maximal effect
Procedure, shortened: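 Steps: plate 500 KB-8-5-11 cells/well in DMEM + 10% FCS (colchicine removed); pin compounds in dose-response; incubate 72 h, 37 degree C, 5% CO2; add CellTiter-Glo, 5 min; read luminescence.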

[4] = NS1 protein of Zika virus - qHTS assay to identify small molecule inhibitors in human HEK 293 cells (AID 1347053); further: nearly all actives have a fitted effect of over 55% in size; further: potency means the concentration at half of the fitted maximal effect
Procedure, shortened: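 HEK 293 cells, seeded 20 h at 37 C, were pretreated with compound 1 h, then infected with ZIKV MR766 (MOI = 0.5) for 24 h. NS1 was read by TR-FRET with two anti-NS1 antibodies, normalized to uninfected and infected wells.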

[5] = Natriuretic polypeptide receptor (hNpr1) antagonism - Pilot counterscreen GloSensor control cell line (AID 1347045; calls by dose curve; further: series mostly up to about 38 µM)
Procedure, shortened: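 Luminescence was read before and 20 min after adding 50 uM SNP, which stimulates soluble guanylyl cyclase. The HEK293 cells expressing the GloSensor cGMP sensor had been preloaded with 2% reagent for 2 h and treated with compound.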

[6] = molecular target: Atrial natriuretic peptide receptor 1 (Homo sapiens) (UniProt P16066); assay: Natriuretic polypeptide receptor (hNpr1) antagonism - Pilot screen (AID 1347049; calls by dose curve;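 further: agonist-evoked cGMP luminescence read 20 min after hNppA addition; series mostly up to about 58 µM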)
Atrial natriuretic peptide receptor 1 (Homo sapiens), sequence (P16066 whole entry, looked up): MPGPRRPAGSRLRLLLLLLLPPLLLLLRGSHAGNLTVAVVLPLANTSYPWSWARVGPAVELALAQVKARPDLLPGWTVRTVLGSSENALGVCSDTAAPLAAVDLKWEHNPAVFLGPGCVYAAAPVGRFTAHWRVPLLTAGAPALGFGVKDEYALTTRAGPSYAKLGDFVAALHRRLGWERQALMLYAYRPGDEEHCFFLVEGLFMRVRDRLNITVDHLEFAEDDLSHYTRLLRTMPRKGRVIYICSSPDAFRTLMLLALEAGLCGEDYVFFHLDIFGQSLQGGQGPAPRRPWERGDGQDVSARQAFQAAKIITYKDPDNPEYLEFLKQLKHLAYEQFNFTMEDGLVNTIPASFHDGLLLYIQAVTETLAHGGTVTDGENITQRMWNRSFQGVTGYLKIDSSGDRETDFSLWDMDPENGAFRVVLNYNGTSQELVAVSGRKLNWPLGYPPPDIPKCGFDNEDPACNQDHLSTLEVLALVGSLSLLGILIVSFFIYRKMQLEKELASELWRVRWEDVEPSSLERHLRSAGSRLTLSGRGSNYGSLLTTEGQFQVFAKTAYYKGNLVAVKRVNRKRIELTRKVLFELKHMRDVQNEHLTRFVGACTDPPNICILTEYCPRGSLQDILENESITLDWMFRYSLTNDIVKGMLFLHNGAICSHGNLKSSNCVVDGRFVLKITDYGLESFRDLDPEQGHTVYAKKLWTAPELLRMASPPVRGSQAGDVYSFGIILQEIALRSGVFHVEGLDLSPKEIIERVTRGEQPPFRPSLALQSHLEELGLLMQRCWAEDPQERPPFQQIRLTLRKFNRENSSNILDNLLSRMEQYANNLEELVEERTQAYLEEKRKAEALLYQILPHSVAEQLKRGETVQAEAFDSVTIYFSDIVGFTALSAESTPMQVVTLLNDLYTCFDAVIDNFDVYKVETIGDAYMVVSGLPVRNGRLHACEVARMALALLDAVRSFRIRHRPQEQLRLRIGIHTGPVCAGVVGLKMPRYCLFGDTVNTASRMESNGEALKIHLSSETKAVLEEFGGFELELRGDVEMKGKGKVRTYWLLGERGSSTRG
Procedure, shortened: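 HEK293 cells co-expressing hNpr1 and the GloSensor pGS-40F cGMP luciferase sensor were preloaded with 2% GloSensor reagent for 2 h. Compounds were added for 30 min at room temperature, then cells were stimulated with 0.1 nM hNppA for 20 min before luminescence readout.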

[7] = molecular target: Atrial natriuretic peptide receptor 2 (Homo sapiens) (UniProt P20594); assay: Natriuretic polypeptide receptor (hNpr2) antagonism - Pilot subtype selectivity assay (AID 1347050; calls by dose curve)
Atrial natriuretic peptide receptor 2 (Homo sapiens), sequence (P20594 whole entry, looked up): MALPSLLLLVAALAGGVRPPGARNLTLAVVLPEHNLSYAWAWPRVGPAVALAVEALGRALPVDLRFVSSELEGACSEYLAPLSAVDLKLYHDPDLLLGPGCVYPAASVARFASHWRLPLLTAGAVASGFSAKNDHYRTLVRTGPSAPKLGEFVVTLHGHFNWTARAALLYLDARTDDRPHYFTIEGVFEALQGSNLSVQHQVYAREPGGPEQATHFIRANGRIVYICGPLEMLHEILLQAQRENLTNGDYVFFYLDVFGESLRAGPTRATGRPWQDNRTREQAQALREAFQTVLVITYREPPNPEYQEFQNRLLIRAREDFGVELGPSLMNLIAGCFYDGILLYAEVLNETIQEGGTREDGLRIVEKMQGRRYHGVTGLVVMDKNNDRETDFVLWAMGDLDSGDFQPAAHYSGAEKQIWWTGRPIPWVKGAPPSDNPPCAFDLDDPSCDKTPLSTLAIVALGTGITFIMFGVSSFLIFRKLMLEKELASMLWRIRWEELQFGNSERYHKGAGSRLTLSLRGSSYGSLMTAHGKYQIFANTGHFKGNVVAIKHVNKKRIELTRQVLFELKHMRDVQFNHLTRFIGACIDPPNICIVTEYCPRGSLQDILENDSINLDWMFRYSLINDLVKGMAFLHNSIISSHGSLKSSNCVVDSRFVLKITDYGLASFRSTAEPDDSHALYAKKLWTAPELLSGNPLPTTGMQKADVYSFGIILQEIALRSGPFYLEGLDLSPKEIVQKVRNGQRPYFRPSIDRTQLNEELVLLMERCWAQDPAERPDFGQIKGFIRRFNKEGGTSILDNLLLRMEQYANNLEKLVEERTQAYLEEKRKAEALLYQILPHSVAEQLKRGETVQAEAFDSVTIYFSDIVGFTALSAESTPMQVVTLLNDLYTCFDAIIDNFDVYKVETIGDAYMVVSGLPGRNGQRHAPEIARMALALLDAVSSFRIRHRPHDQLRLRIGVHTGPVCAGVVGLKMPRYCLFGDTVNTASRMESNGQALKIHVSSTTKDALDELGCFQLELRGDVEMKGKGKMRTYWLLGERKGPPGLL
Procedure, shortened: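 cGMP-sensor HEK293/hNpr2 cells; 2% GloSensor reagent 2 h RT; compounds 30 min; baseline luminescence read; 1 nM hNppC agonist 20 min RT; final luminescence read by CCD camera. Antagonism = reduced post-agonist signal.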

[8] = qHTS Screen of the MIPE 4.0 Collection Against Ewings Sarcoma (TC71) (AID 1259253); further: nearly all actives have a fitted effect of over 40% in size; further: potency means the concentration at half of the fitted maximal effect
Procedure, shortened: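 Measured: ATP luminescence (CellTiter-Glo) 10 min after reagent addition, following 48 h drug treatment. Relative luciferase units converted to percent activity, with no-cell wells as full and DMSO wells as zero inhibition.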

[9] = Identifying Small Molecule Inhibitors of Pancreatic Cancer Stem Cells (A2780, Spheroid) (AID 1259357); conditions: Potency: A2780 spheroid viability;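 further: potency means the concentration at half of the fitted maximal effect; compound exposure lasted 48 h before the ATP luminescence read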
Procedure, shortened: (§1)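 Cytotoxicity read by CellTiter-Glo luminescence after 48 h compound exposure at 37C; percent activity scaled between DMSO-treated cells and cell-free wells. Spheroid formats used cells pre-formed 14 days in stem cell media on hydrogel.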

[10] = Identifying Small Molecule Inhibitors of Pancreatic Cancer Stem Cells (Panc1, Spheroid) (AID 1259359); conditions: Panc1 spheroid cancer stem cell viability;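 further: potency means the concentration at half of the fitted maximal effect; compound exposure lasted 48 h before reading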
Procedure, shortened: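 Adherent (2D) versus sphere (3D) formats; spheres generated 14 d in SCM beforehand. Compound transferred by pin tool after 4 h, 48 h incubation, CellTiter-Glo endpoint.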

[11] = Identifying Small Molecule Inhibitors of Pancreatic Cancer Stem Cells (SN12C, Spheroid) (AID 1259360); conditions: Potency: SN12C spheroid viability; further: potency means the concentration at half of the fitted maximal effect
Procedure, shortened: as §1

[12] = Identifying Small Molecule Inhibitors of Pancreatic Cancer Stem Cells (A278, Adherent) (AID 1259361); further: nearly all actives have a fitted effect of over 35% in size
Procedure, shortened: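 After a 4 h attachment period, compounds were pinned into wells and cultures held 48 h under standard incubator conditions. Viability was then measured as CellTiter-Glo luminescence following 10 min at room temperature.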

CCC1(CCC(C)C)C(=O)NC(=O)NC1=O
inactive: Potency [1] | Potency [2] | Potency [3] | Potency [4]

CC(C)(C)NC[C@H](O)c1ccc(O)cc1Cl
inactive: Potency [1] | Potency [2] | Potency [3] | Potency [4]

OCCCBr
inactive: Potency [1] | Potency [2] | Potency [3] | Potency [4]

Nc1ccc(Cl)cc1
inactive: Potency [1] | Potency [2] | Potency [3] | Potency [4]

CNCCc1c[nH]c2ccc(O)cc12
inactive: Potency [1] | Potency [2] | Potency [5] | Potency [6] | Potency [7] | Potency [4]

CC(=O)[C@H]1CCC2C3CC[C@H]4C[C@H](O)CC[C@]4(C)C3CC[C@@]21C (some centres undefined)
inactive: Potency [1] | Potency [2] | Potency [5] | Potency [7] | Potency [4]

COc1cc(C(O)CN)ccc1O (centres undefined)
inactive: Potency [1] | Potency [2] | Potency [5] | Potency [7] | Potency [4]

NC1CCc2cc(O)c(O)cc2C1 (centres undefined)
inactive: Potency [1] | Potency [2] | Potency [5] | Potency [7] | Potency [4]

c1cc2ccc3cccc4ccc(c1)c2c34
inactive: Potency [1] | Potency [2] | Potency [3] | Potency [4]

Nc1ccc(Sc2ccc(N)cc2)cc1
inactive: Potency [1] | Potency [2] | Potency [3] | Potency [4]

CCO/N=C(\CC)C1=C(O)CC(c2c(C)cc(C)cc2C)CC1=O (centres undefined)
inactive: Potency [1] | Potency [2] | Potency [3] | Potency [4]

O=C(O)c1cc(Oc2ccc(C(F)(F)F)cc2Cl)ccc1[N+](=O)[O-]
inactive: Potency [1] | Potency [2] | Potency [3] | Potency [4]

Nc1c(Cl)c(Cl)c(Cl)c(Cl)c1Cl
inactive: Potency [1] | Potency [2] | Potency [3] | Potency [4]

NC(=NCCC[C@H](N)C(=O)O)N[N+](=O)[O-]
inactive: Potency [1] | Potency [2] | Potency [5] | Potency [6] | Potency [7] | Potency [4]

NCCc1c[nH]c2ccc(O)cc12
inactive: Potency [1] | Potency [2] | Potency [5] | Potency [7] | Potency [4]

O=S(=O)(O)C(F)(F)C(F)(F)C(F)(F)C(F)(F)C(F)(F)C(F)(F)C(F)(F)C(F)(F)F
inactive: Potency [1] | Potency [2] | Potency [3] | Potency [4]

O=C1CCCN1CC#CCN1CCCC1
inactive: Potency [1] | Potency [2] | Potency [5] | Potency [6] | Potency [7] | Potency [4]

NC(CCP(=O)(O)O)C(=O)O (centres undefined)
inactive: Potency [1] | Potency [2] | Potency [5] | Potency [7] | Potency [4]

O=C(Cc1ccc(Cl)c(Cl)c1)N1CCCCC1CN1CCCC1 (centres undefined)
inactive: Potency [1] | Potency [2] | Potency [5] | Potency [7] | Potency [4]

NC(N)=NOCCC(N)C(=O)O (centres undefined)
inactive: Potency [1] | Potency [2] | Potency [5] | Potency [7] | Potency [4]

CNCCc1ccc(O)c(O)c1
inactive: Potency [1] | Potency [2] | Potency [5] | Potency [7] | Potency [4]

CS(=O)(=O)c1ccc(C(=O)C2C(=O)CCCC2=O)c([N+](=O)[O-])c1
inactive: Potency [1] | Potency [2] | Potency [3] | Potency [4]

O=C(O)Cc1cnc[nH]1
inactive: Potency [1] | Potency [2] | Potency [5] | Potency [7] | Potency [4]

CO/C=C(/C(=O)OC)c1ccccc1Oc1cc(Oc2ccccc2C#N)ncn1
inactive: Potency [1] | Potency [2]
active: Potency [3] 3.16 µM | Potency [4] 14.1 µM

C[C@]12CCC3C(CC[C@H]4C[C@H](O)CC[C@]34C)C1CC[C@@H]2C(=O)CO (some centres undefined)
inactive: Potency [1] | Potency [2] | Potency [5] | Potency [7] | Potency [4]

NCc1cc(=O)[nH]o1
inactive: Potency [1] | Potency [2] | Potency [5] | Potency [6] | Potency [7] | Potency [4]

Oc1ccc2c3c1O[C@H]1[C@@H](O)C=C[C@H]4[C@@H](C2)NCC[C@@]341
inactive: Potency [1] | Potency [2] | Potency [3] | Potency [4]

CCCN(CCC)[C@@H]1CCc2ccc(O)cc2C1
inactive: Potency [1] | Potency [2] | Potency [5] | Potency [7] | Potency [4]

CCCN1CCO[C@@H]2c3cc(O)ccc3OC[C@H]21
inactive: Potency [1] | Potency [2] | Potency [5] | Potency [6] | Potency [7] | Potency [4]

CCCCCCCCc1ccc(O)cc1
inactive: Potency [1] | Potency [2] | Potency [3] | Potency [4]

C[C@@H]1O[C@H](C[N+](C)(C)C)C[C@H]1O
inactive: Potency [1] | Potency [2] | Potency [5] | Potency [7] | Potency [4]

ClC1=C(Cl)[C@]2(Cl)[C@@H]3[C@@H]4C[C@@H]([C@H]5O[C@@H]45)[C@@H]3[C@@]1(Cl)C2(Cl)Cl
inactive: Potency [1] | Potency [2] | Potency [3] | Potency [4]

O=C(O)[C@@H]1CCN1
inactive: Potency [1] | Potency [2] | Potency [5] | Potency [7] | Potency [4]

CC(C)Oc1cccnc1N(C)C1CCN(Cc2ccccc2)CC1
inactive: Potency [1] | Potency [2] | Potency [5] | Potency [6] | Potency [7] | Potency [4]

c1ccc2sc(C3(N4CCCCC4)CCCCC3)cc2c1
inactive: Potency [1] | Potency [2] | Potency [5] | Potency [7] | Potency [4]

CN1[C@H]2CC(O)C[C@H]1[C@H]1O[C@H]12 (some centres undefined)
active: Potency [8] 26.4 µM

O=C1CCC[C@@H]2[C@H]3CCCN4CCC[C@@H](CN12)[C@@H]34
inactive: Potency [8]

CC1CC(C)C(=O)C(C(O)CC2CC(=O)NC(=O)C2)C1 (centres undefined)
active: Potency [9] 3.82 µM | Potency [10] 2.41 µM | Potency [11] 1.71 µM

CC(C)[C@]12O[C@H]1[C@@H]1O[C@]13[C@]1(O[C@H]1C[C@H]1C4=C(CC[C@@]13C)C(=O)OC4)[C@@H]2O
active: Potency [10] 0.0235 µM | Potency [11] 0.0118 µM | IC50 (viability decrease) [12] 0.0066 µM
